# What was measured:
# Experiment in all cases: DAPPL (digital affinity profiling via proximity ligation, sequencing); 10 mM Tris-HCl pH 7.5, 50 mM NaCl, 1 mM DTT, 4% glycerol, room temperature, 30 min; GST-TFs on glutathione beads, 16-mer random dsDNA library, 0.1% formaldehyde crosslink after washing; high values mean tight binding
# Conditions in all cases: protein: recombinant; tags: N-terminal GST; dsDNA, one strand shown
# SPIC = molecular target: T1, SPIC (Homo sapiens, UniProt Q8N5J4 1-248)
# T1 sequence: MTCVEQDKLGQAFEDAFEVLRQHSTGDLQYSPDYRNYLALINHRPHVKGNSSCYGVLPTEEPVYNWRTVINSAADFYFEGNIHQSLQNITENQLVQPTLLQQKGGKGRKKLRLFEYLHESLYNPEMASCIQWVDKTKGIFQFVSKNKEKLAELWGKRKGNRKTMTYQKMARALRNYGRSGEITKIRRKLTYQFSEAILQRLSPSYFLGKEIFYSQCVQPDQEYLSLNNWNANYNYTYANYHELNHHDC
# Outline: (§1)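 Sequencing on an Illumina NextSeq500 followed washing, crosslinking with 0.1% formaldehyde, proximity ligation (BsaI/T4 ligase, 1 h, 37 °C) and PCR amplification of pools that had been incubated for 30 min at room temperature with 200 nmole of a random double-stranded 16-mer DNA library in Tris/NaCl/DTT/glycerol buffer. Each pool held DNA-barcoded human transcription factors, expressed in yeast as GST fusions and captured on glutathione beads, plus a tag-only sample. Binding signal is a hexamer's read frequency for a factor divided by its frequency in the tag-only sample.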
# ETV2 = molecular target: T2, ETV2 (Homo sapiens, UniProt O00321 1-342)
# T2 sequence: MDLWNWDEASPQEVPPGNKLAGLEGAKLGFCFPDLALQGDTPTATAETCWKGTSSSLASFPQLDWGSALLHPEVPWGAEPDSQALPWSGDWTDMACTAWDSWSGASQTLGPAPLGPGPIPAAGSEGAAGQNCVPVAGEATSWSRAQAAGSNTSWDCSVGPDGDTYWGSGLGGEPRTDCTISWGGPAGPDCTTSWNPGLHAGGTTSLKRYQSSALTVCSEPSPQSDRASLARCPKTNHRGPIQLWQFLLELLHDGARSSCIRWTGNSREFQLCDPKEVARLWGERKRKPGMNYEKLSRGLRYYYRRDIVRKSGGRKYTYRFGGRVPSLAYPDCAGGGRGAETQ
# Outline: as §1
# ERF = molecular target: T3, ERF (Homo sapiens, UniProt P50548 1-548)
# T3 sequence: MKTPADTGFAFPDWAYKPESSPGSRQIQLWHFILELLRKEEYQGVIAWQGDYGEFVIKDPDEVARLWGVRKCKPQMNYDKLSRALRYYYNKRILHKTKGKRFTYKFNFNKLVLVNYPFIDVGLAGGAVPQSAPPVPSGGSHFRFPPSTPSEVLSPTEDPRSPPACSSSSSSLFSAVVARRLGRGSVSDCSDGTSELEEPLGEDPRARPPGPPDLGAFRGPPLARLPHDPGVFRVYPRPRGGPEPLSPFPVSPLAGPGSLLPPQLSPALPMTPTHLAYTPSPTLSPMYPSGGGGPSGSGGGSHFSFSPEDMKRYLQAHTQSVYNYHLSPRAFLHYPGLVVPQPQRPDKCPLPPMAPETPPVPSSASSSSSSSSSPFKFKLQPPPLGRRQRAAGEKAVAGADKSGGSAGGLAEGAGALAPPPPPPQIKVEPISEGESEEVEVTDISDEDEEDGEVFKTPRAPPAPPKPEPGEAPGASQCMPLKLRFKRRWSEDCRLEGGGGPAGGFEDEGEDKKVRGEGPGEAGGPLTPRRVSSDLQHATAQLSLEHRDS
# Outline: as §1
# EHF = molecular target: T4, EHF (Homo sapiens, UniProt Q9NZC4 1-300)
# T4 sequence: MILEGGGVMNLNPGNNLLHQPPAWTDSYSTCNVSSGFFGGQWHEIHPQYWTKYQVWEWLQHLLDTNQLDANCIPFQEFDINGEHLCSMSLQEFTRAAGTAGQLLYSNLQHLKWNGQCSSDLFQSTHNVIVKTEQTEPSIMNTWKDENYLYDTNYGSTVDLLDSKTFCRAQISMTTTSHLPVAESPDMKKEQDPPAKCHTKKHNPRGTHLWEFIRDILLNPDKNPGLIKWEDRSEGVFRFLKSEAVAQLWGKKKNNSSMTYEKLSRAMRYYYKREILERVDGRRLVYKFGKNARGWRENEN
# Outline: as §1
# ELF3 = molecular target: T5, ELF3 (Homo sapiens, UniProt P78545 1-371)
# T5 sequence: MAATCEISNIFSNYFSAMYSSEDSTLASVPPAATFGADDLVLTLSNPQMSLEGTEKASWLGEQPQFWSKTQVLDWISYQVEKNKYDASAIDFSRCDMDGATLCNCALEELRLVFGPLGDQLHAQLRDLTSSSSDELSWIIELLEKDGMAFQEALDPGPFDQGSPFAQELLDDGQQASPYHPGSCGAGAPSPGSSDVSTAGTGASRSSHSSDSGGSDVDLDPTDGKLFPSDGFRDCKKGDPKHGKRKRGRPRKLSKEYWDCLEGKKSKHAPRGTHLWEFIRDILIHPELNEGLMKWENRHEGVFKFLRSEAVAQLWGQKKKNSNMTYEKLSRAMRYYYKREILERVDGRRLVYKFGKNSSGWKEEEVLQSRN
# Outline: as §1
# SPIB = SPIB (Homo sapiens, UniProt Q01892 1-262)
# Chain of SPIB (Q01892 whole entry): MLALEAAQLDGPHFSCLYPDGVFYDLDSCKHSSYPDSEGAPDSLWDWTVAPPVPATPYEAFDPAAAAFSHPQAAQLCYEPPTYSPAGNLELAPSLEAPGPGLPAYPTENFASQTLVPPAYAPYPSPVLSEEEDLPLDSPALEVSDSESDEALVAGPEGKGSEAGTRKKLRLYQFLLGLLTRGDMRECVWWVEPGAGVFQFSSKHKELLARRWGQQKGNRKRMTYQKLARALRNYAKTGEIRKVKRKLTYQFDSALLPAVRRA
# Outline: as §1
# ELK4 = molecular target: T6, ELK4 (Homo sapiens, UniProt P28324-2 1-405)
# T6 sequence: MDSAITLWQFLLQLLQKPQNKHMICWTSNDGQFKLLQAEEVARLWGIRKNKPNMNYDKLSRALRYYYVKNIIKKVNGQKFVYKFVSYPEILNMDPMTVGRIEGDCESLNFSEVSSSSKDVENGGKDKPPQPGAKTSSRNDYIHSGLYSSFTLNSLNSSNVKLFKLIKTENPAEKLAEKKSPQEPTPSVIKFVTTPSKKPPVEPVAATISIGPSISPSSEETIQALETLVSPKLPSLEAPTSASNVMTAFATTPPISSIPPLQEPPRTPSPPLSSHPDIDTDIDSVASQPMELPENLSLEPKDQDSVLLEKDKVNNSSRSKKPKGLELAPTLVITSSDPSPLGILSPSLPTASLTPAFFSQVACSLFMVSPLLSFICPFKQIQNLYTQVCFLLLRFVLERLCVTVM
# Outline: as §1
# ETV1 = ETV1 (Homo sapiens, UniProt P50549 1-477)
# Chain of ETV1 (P50549 whole entry): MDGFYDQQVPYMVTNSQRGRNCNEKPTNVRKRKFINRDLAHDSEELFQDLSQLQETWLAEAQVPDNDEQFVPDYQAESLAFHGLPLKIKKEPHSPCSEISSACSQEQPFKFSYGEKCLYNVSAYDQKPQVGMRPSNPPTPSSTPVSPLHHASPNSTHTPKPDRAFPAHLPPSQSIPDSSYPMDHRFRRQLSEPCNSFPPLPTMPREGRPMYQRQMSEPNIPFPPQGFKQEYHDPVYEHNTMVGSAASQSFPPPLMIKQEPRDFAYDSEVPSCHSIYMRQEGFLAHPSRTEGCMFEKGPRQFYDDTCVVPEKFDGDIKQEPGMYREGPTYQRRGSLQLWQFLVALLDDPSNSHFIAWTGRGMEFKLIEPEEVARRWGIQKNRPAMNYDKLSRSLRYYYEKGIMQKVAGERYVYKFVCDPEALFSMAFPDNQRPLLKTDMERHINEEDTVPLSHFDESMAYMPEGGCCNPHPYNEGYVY
# Outline: as §1
# ETV3L = molecular target: T7, ETV3L (Homo sapiens, UniProt Q6ZN32 1-361)
# T7 sequence: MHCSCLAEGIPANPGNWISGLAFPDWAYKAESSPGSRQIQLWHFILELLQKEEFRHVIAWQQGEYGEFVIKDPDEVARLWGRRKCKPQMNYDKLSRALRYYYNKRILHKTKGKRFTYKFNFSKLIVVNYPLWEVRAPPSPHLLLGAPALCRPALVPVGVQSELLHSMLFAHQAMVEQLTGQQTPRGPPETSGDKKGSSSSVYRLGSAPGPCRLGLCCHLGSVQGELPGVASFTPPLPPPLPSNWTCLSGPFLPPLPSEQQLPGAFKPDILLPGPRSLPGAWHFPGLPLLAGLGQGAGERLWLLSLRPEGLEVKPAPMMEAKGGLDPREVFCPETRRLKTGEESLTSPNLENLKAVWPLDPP
# Outline: as §1
sequence,measurement,setting,value
GTTCGT,binding signal,SPIC,"1.12 fold enrichment (6-mer frequency, TF over GST control)"
same,binding signal,ETV2,"1.05 fold enrichment (6-mer frequency, TF over GST control)"
same,binding signal,ERF,"1.12 fold enrichment (6-mer frequency, TF over GST control)"
AGATAC,binding signal,EHF,"1 fold enrichment (6-mer frequency, TF over GST control)"
same,binding signal,SPIC,"1.05 fold enrichment (6-mer frequency, TF over GST control)"
same,binding signal,ELF3,"1.01 fold enrichment (6-mer frequency, TF over GST control)"
GTGATG,binding signal,SPIB,"1.04 fold enrichment (6-mer frequency, TF over GST control)"
same,binding signal,SPIC,"1.01 fold enrichment (6-mer frequency, TF over GST control)"
same,binding signal,ELK4,"1.18 fold enrichment (6-mer frequency, TF over GST control)"
same,binding signal,ETV1,"1.03 fold enrichment (6-mer frequency, TF over GST control)"
GTGCCG,binding signal,SPIC,"1.03 fold enrichment (6-mer frequency, TF over GST control)"
same,binding signal,ETV2,"1.01 fold enrichment (6-mer frequency, TF over GST control)"
AGCATG,binding signal,SPIC,"1.07 fold enrichment (6-mer frequency, TF over GST control)"
same,binding signal,ETV3L,"1.02 fold enrichment (6-mer frequency, TF over GST control)"
